The panel holds about 79,000 compounds, 15% with a hit somewhere; the sample as a whole holds those more often. Values without a mark were called inactive. Active and inactive are the calls of the source. Cut-off read from the data, not from the text of the source: active = growth inhibition above about 70%; inactive = the rest.

The nature of test [1]: NCI Yeast Anticancer Drug Screen. Data for the rad50 strain (AID 155).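 Note: 0% = growth of vehicle-only cultures of the same strain.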 To be noted: S. cerevisiae rad50 strain growth inhibition; at 50.0 µM; stronger effect = higher value. Summed up:
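Inhibition values express reduced yeast growth in compound-treated cultures relative to vehicle-treated controls.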

Test [2] in a line: NCI Yeast Anticancer Drug Screen. Data for the mec2-1 strain (AID 157). To be noted: S. cerevisiae mec2-1 strain, at 50.0 µM, stronger effect = higher value. Summed up: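 Strain: mec2-1 (DNA repair/cell cycle alteration). Compound exposure, then growth measured; inhibition expressed relative to vehicle.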
A short description of test [3]: NCI Yeast Anticancer Drug Screen. Data for the sgs1 mgt1 strain (AID 161).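 Note: 0% = growth of cultures given vehicle only.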 To be noted: S. cerevisiae sgs1 mgt1 strain, at 50.0 µM, stronger effect = higher value. Summed up:
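Read-out: growth inhibition vs vehicle controls. Cells: mutant yeast strain deficient in DNA damage repair.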

Test [4] is described as follows: NCI Yeast Anticancer Drug Screen. Data for the cln2 rad14 strain (AID 165).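 Note: 0% = growth equal to vehicle treated cultures.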 To be noted: S. cerevisiae cln2 rad14 strain, at 50.0 µM, stronger effect = higher value. Summed up:
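Compounds are applied to the cln2 rad14 yeast strain, and growth is then compared with that of vehicle-treated cultures to give inhibition.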

Test [5] can be described thus: NCI Yeast Anticancer Drug Screen. Data for the bub3 strain (AID 167). To be noted: S. cerevisiae bub3 mutant strain, at 50.0 µM, stronger effect = higher value. Summed up:
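Steps: expose the mutant yeast strain to compound; grow alongside vehicle-treated cultures; measure growth; express inhibition against the vehicle cultures.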

A short description of test [6]: NCI Yeast Anticancer Drug Screen. Data for the mlh1 rad18 strain (AID 175). The settings on record: S. cerevisiae mlh1 rad18 strain growth inhibition; at 50.0 µM; stronger effect = higher value. The essentials:
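Read-out is yeast growth inhibition, calculated against vehicle-only controls. The compound was applied to a strain engineered with DNA damage repair alterations.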

`CC12CCC(CC1)C(C)(C)O2`: the growth inhibition in test [1] was -1.95%; in test [2], 3.3%; in test [3] it was -2.5%; in test [4] it was 9.6%; in test [5], -1.25%; in test [6] it was 4.7%.

For `COc1c2c(c3c(c1OC)c(=O)c1ccccc1n3C)OCO2`, the growth inhibition in test [1] was 6.25%; in test [2], 10.8%; in test [3], 16.8%; in test [4], 8.5%; in test [5], 8.8%; in test [6], 13.2%.

For the compound `C=C1C(=O)O[C@@H]2C[C@@]3(C)CC(=O)C=C(C)[C@@H]3C[C@H]12`, the growth inhibition is 12.6% in test [1]; -7.15% in test [2]; -7.2% in test [3]; 24.7% in test [4]; 15.8% in test [5]; -16.4% in test [6].

For the compound `COc1ccc2c(=O)c(-c3cc4c(cc3OC)OCO4)coc2c1`, the growth inhibition was -26.5% in test [1]; -30.9% in test [2]; -11.3% in test [3]; -3.1% in test [4]; -33.5% in test [5]; -56.4% in test [6].

In the case of `COc1c(OC)c(OC)c2c(c1OC)c(=O)c1ccccc1n2C`, the growth inhibition is 12.6% in test [1]; 22.9% in test [2]; 30.8% in test [3]; 18.8% in test [4]; 14.4% in test [5]; -42.2% in test [6].

Turning to `C=C1C(=O)O[C@H]2C[C@@]3(C)[C@H](O)CCC(=C)[C@@H]3[C@@H](OC(C)=O)[C@H]12`, the growth inhibition is 2.95% in test [1]; 25.4% in test [2]; 0.05% in test [3]; -6.7% in test [4]; -26.8% in test [5]; -29.4% in test [6].

As to `Cc1ccc2c(sc(-c3ccc4c(c3)sc(-c3ccc5c(c3)sc(-c3ccc(N(C)C)cc3)[n+]5C)[n+]4C)[n+]2C)c1S(=O)(=O)O` (tested in a mixture with another compound), the growth inhibition in test [1] was 27.7%; in test [2], 22.3%; in test [3], 46.4%; in test [4] it was 40.1%; in test [5], 35%; in test [6], 70.4% (active).

For the compound `O=C(NC1=NC2C=CC([N+](=O)[O-])=CC2S1)C(=O)Nn1c(=S)[nH]c2ccccc2c1=O` (stereo not given), the growth inhibition was 6.8% in test [1]; -14.9% in test [2]; 20.2% in test [3]; 10.8% in test [4]; 20.7% in test [5]; 24.1% in test [6].

Turning to `COC(=O)C(Cc1nc2ccccc2[nH]c1=O)C(=O)C(=O)Nc1cc(C(F)(F)F)ccc1Cl` (stereo not given), the growth inhibition in test [1] was 5.3%; in test [2], -18.5%; in test [3] it was 19.4%; in test [4], 4.65%; in test [5], 2.4%; in test [6], 11.4%.

`CC1=C(/C=C/C(C)=C/C=C/C(C)=C/C(=O)Nc2ccc(O)cc2)C(C)(C)CCC1`: the growth inhibition in test [1] is -28.4%; in test [2], 1.05%; in test [3] it was -2.3%; in test [4], 6.45%; in test [5], 12.2%; in test [6], -13.2%.

With `Cc1ccc(/C=N/Nc2ccccn2)s1`, the growth inhibition in test [1] is -10.9%; in test [2], -12.5%; in test [3] it was -2%; in test [4], 11.4%; in test [5] it was -11.2%; in test [6], 0.7%.

As to `COc1cc2c(cc1-c1coc3cc(O)ccc3c1=O)OCO2`, the growth inhibition in test [1] was -12.6%; in test [2], -24.3%; in test [3], -15.6%; in test [4] it was 11.2%; in test [5] it was -14.3%; in test [6], -42.6%.

`CCn1c2c(c3ccccc3c1=O)C(=O)c1ccccc1-2`: the growth inhibition is 12% in test [1]; 3.9% in test [2]; 16.8% in test [3]; 12.8% in test [4]; -3.85% in test [5]; -49.4% in test [6].

As to `COC(=O)C1=CO[C@@H](OC2OC(CO)C(O)C(O)C2O)[C@H]2[C@@H](C)[C@@H](O)[C@@H](O)[C@@H]12` (stereo not given in full), the growth inhibition in test [1] is -5.15%; in test [2], -10.1%; in test [3], -0.75%; in test [4], 2.4%; in test [5] it was -5.9%; in test [6] it was -57.7%.

On to `COc1ccc2cc(CN3CCC(C4CCNCC4)CC3)ccc2c1`, for which the growth inhibition in test [1] was 15.6%; in test [2] it was -4.8%; in test [3] it was 1.55%; in test [4], 14.7%; in test [5] it was 20.8%; in test [6] it was 86% (active).

As for `NNc1[nH]c(=S)[nH]c1C(N)=O`, the growth inhibition in test [1] is -29.6%; in test [2], -8.5%; in test [3] it was -21.4%; in test [4], -7.65%; in test [5], -22.1%; in test [6], -11.7%.

Consider `CC/C(Cl)=N\OC(=O)Nc1ccc(OC)cc1`, for which the growth inhibition was -5.35% in test [1]; -16.1% in test [2]; -3.3% in test [3]; 2.6% in test [4]; 1.15% in test [5]; -68.8% in test [6].

In the case of `CC1OC(Oc2c(-c3cc(O)c(O)c(O)c3)oc3cc(O)cc(O)c3c2=O)C(O)C(O)C1O` (stereo not given), the growth inhibition in test [1] was -14.2%; in test [2] it was -16.8%; in test [3] it was -8%; in test [4] it was 9.75%; in test [5], -21.2%; in test [6], -13.6%.

For `C=CC(COC(=O)C(C)(C)OC(C)=O)c1ccc(OC(=O)C(C)C)c(OC)c1` (stereo not given), the growth inhibition in test [1] is -12.3%; in test [2], -2.75%; in test [3], 20.4%; in test [4] it was -12.3%; in test [5], -9%; in test [6], -76.1%.

Regarding `CCC1OC2(C)CC(C#N)(C#N)C1(C#N)C(=N)O2` (stereo not given), the growth inhibition in test [1] was 0.6%; in test [2], -3.9%; in test [3], -46.4%; in test [4], -8.2%; in test [5] it was -31.4%; in test [6], -10.7%.

(Values after PubChem BioAssay (NCI).)
